Source: PubChem (Broad Institute)
EBV LMP1 NFkB – inhibitors of Epstein-Barr LMP1-induced NF-kappaB reporter | LMP1-induced NF-kappaB luciferase reporter cells, luminescence | inhibition, % at 12.5 µM | 350,000 tested, 0.69% active | AID 504558; in the data active means inhibition above about 41%; inconclusive means no clear call, values can overlap the other calls;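 further: 0% = neutral control wells and 100% = reference inhibitor control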
Wnt act – activates Wnt/beta-catenin signaling in a reporter cell assay. activator, plate reader. activation, % at 9.35 µM. 300,000 tested, 1.2% active; in the data active means activation above about 30%, passing the limit was not always enough; inconclusive means no clear call, values can overlap the other calls;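 further: 0% = neutral control wells and 100% = positive control wells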
MITF act – MITF TRPM1 promoter activation in melanoma cells. activation, % at 12.5 µM. AID 588334. SK-MEL-5 TRPM1-promoter luciferase, 24 h; % of positive control, neutral wells = 0. 300,000 tested, 0.75% active;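 active means mean activation of at least 80% with every replicate also reaching 80%; inconclusive means mean reaches 80% but some replicate falls short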;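 further: 0% = neutral control wells and 100% = parthenolide positive control wells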
esBAF inh – blocks esBAF chromatin remodeling in mouse ES cells | Bmi1-luciferase knock-in reporter, 24 h; 100% = twice the neutral-well signal | reporter increase, % at 12.5 µM | 350,000 tested, 2% active | AID 602393; in the data active means activation above about 40%; inconclusive means no clear call, values can overlap the other calls;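 further: 0% = median of the plate's neutral control wells and 100% = double that signal; a rise in the Bmi1 reporter signal indicates esBAF inhibition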
TRPM1 prom inh – inhibitors of MITF-driven TRPM1 promoter in melanoma cells | SK-MEL-5 TRPM1 promoter luciferase, 24 h | AID 488899 | inhibition, % at 12.5 µM | 330,000 tested, 0.83% active;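 active means mean inhibition across replicates of 60% or more, whatever share of single replicates reaches that level; inconclusive means some that reach 60%, reason not given; inactive means mean inhibition across replicates below 60%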
Statin myotox sup – suppressors of simvastatin-induced myotoxicity in C2C12 myotubes. 330,000 tested, 0.78% active. AID 602340. ATP luminescence, 48 h; scaled: DMSO 0, geranylgeraniol control 100. rescue of ATP level, % at 7.49 µM;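 active means mean ATP rescue above about 67%, or every replicate alone reaching that limit, limit read from the data, passing the limit was not always enough; inconclusive means no clear call, values can overlap the other calls; inactive means mean under the limit and some replicate under it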;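 further: myotubes were challenged with 10 µM simvastatin during compound exposure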
Numbers without * were called inactive; u = inconclusive; x = no result shown. Hits are enriched below; roughly 4% of the tested compounds scored in any of these assays.

SMILES | EBV LMP1 NFkB | Wnt act | MITF act | esBAF inh | TRPM1 prom inh | Statin myotox sup
CCCn1c(COc2ccccc2)nc2ccccc21 | -3 | 2 | -1 | -4 | 2 | 8
COc1ccc(COC(=O)CCN=C2NS(=O)(=O)c3ccccc32)cc1F | -3 | -3 | -1 | -3 | 0 | -3
Cc1c(C(=O)N2C[C@@H](C)O[C@@H](C)C2)oc2c(F)cccc12 | -18 | 12 | 73 | 70* | -68 | -5
O=C(COC(=O)COc1ccccc1)Nc1ncc([N+](=O)[O-])s1 | 3 | 1 | -1 | 1 | 3 | 10
Nc1nc(SCC(=O)Nc2ccc(Br)cc2Br)n[nH]1 | -6 | -2 | 15 | 22 | -14 | -3
COc1ccc(CN2CCN(C(=O)c3cccs3)CC2)cc1Br | 2 | -1 | 5 | 0 | -6 | 157*
O=C1CCC[C@@H]2Cc3nc4cc5c(cc4cc3[C@@H]3CCN1[C@H]23)OCO5 | -19 | 19 | 18 | 37 | -13 | 80*
Clc1cccc(CNc2ccn3nc(-c4ccccc4)cc3n2)c1 | x | 5 | x | 50* | x | 10
Cc1sc2ncnc(Sc3ccccc3C(=O)O)c2c1C | 3 | -1 | 4 | x | -4 | x
C[C@H](CO)N1C[C@H](C)[C@@H](CN(C)Cc2ccc(Oc3ccccc3)cc2)Oc2ccc(NC(=O)Nc3ccccc3)cc2CC1=O | x | x | x | -1 | x | 79*
Cc1noc(C)c1S(=O)(=O)Nc1ccc2c(c1)CC(=O)N([C@H](C)CO)C[C@@H](C)[C@@H](CN(C)Cc1ccc(C(F)(F)F)cc1)O2 | x | x | x | 3 | x | 83*
CCc1ccc(OCCSc2nc3ccccc3n2CCC(=O)O)cc1 | -2 | 11 | -2 | -3 | 3 | 9
CCOC(=O)CSc1nc2cc(C)ccc2cc1C#N | -23 | 49* | 40 | 44* | -92 | 7
Cc1ccc(S(=O)(=O)Nc2ccc3c(c2)CC(=O)N([C@H](C)CO)C[C@H](C)[C@@H](CN(C)Cc2ccc4c(c2)OCO4)O3)cc1 | x | x | x | 12 | x | 76*
CSc1ncccc1C(=O)OCc1ccccc1F | -6 | -1 | 56 | 50* | -53 | 4
COc1ccccc1C(=O)C1CCCN(C(=O)c2ccccc2C(C)=O)C1 (configuration not stated) | -5 | 11 | 55 | 50* | -52 | 8
Cc1c(OC(C)C(=O)NCC2CCC(C(=O)O)CC2)ccc2c3c(c(=O)oc12)CCCC3 (configuration not stated) | 0 | 2 | 2 | -1 | -1 | 95*
CS(=O)(=O)c1ncc(Cl)c(C(=O)Nc2ccc(OC(F)F)cc2)n1 | u | x | x | -35 | 73* | 117*
CCC(CO)Oc1cc(NCc2ccc(C(=O)O)cc2)c2ncn(C(C)C)c2c1 (configuration not stated) | 6 | 1 | -1 | -3 | 0 | -5
Cc1ccc(-n2nc(-c3ccccc3)cc2Nc2ccccc2N)cc1 | 5 | -7 | 11 | x | -11 | x
O=C(Nc1ccc2c(c1)OCCO2)C(c1ccncc1)n1c(=O)c(-c2cc3ccccc3[nH]2)nc2ccccc21 (configuration not stated) | x | 53* | x | x | x | x
O=C(COC(=O)c1ccc2ncsc2c1)Nc1cc(Cl)ccc1F | -30 | 3 | 5 | 28 | -5 | 4
Cc1ccc(C2CCN(C(=O)Nc3ccc(F)cc3)C2)cc1 (configuration not stated) | -25 | -1 | 95* | 63* | -92 | -21
COc1ccc(NC(=O)CSc2ncc(-c3ccc(F)cc3)n2Cc2ccco2)cc1 | 5 | 2 | 3 | -19 | -2 | 4
Cc1ccc(CNc2cccnc2)cc1 | -7 | 0 | 47 | 58* | -42 | -3
SMILES | EBV LMP1 NFkB | Wnt act | MITF act | esBAF inh | TRPM1 prom inh | Statin myotox sup
O=C(Cn1nc(C(F)(F)F)c2c1CCC2)NC1CCCCC1 | 44* | -6 | x | -5 | 1 | 1
O=C(NC1CC1)c1cc2c(s1)-c1ccccc1OC2 | -31 | 11 | 20 | 45* | -21 | 1
O=C1NC2(CCCCCC2)C(=O)N1Cc1ccc(Br)cc1 | 0 | -1 | 3 | 1 | -3 | -4
Cc1cc(C)c(C)c(OCc2nc(-c3cccnc3)no2)c1 | -2 | -5 | x | 10 | 2 | -5
COC(=O)c1ccc(-c2ccc(OC)c([C@H]3[C@H]4C=CC[C@@H](C)[C@@H]4C(=O)N3Cc3ccccc3)c2)cc1 | 10 | 2 | 26 | 79* | -23 | -52
CCS(=O)(=O)c1ccc2c(c1)N(S(=O)(=O)c1cccs1)CC(C(=O)O)O2 (configuration not stated) | 1 | 0 | 2 | x | -2 | x
CC(=O)OCC1OC(n2cc(F)c(=O)[nH]c2=O)C(OC(C)=O)C1OC(C)=O (configuration not stated) | 3 | 0 | x | -4 | -9 | -6
O=C1NCC2=C1C(c1ccc(Br)cc1)Nc1ccccc1N2 (configuration not stated) | -9 | x | x | 58* | -17 | 7
Cc1cccnc1NC(=S)Nc1ccc(Br)cc1Cl | -32 | 11 | 58 | 55* | -63 | 14
CCC(=O)N(C)C[C@@H]1Oc2ncc(C#Cc3ccccc3OC)cc2C(=O)N([C@@H](C)CO)C[C@@H]1C | x | x | x | -1 | x | 22
CN(CCc1ccccn1)C(=O)CC1C(=O)NCCN1Cc1ccc(-c2ccccc2)cc1 (configuration not stated) | 1 | -1 | -7 | x | 5 | x
O=C1C(=C(I)I)c2ccccc2-c2ccccc21 | 12 | -6 | -98 | x | 99* | x
Cc1cc(OCC(=O)N(C)Cc2ccccc2)ccc1Cl | -24 | 8 | 55 | u | -56 | 13
Cc1ccc(/C=C/C(=O)N2CCc3ccccc3C2)cc1 | -26 | -3 | 21 | 48* | -22 | 15
CCOc1ccc(CCNC(=O)COC(=O)CNC(=O)c2ccc(Br)o2)cc1OCC | 1 | 3 | -1 | x | 2 | x
CSc1ccccc1NC(=O)c1ccccc1N(Cc1ccccc1)S(C)(=O)=O | 9 | -3 | -11 | -9 | 13 | 102*
Cc1ccc(C2(C)NC(=O)N(CC(=O)c3ccc4c(c3)OCCO4)C2=O)cc1 (configuration not stated) | 5 | -1 | 7 | 6 | -5 | 7
COc1ccccc1NS(=O)(=O)c1ccc2c(c1)OCCO2 | -5 | -3 | 0 | x | 2 | x
Cc1c(C)n(CC(O)CN2CCCCC2)c2ccccc12 (configuration not stated) | 1 | 1 | 3 | -7 | -8 | 7
CSc1cccc(CNC(=O)C2CCC(=O)N(CCc3ccccn3)C2)c1 (configuration not stated) | 3 | -1 | -5 | -1 | 3 | 5
O=C(CSc1nc(-c2ccco2)cc(C(F)(F)F)n1)NCCc1ccccc1 | -14 | x | -3 | -1 | 7 | 89*
O=C(Nc1cccnc1)c1ccc(Oc2ccccc2)cc1 | -14 | 41* | 52 | 54* | -98 | -3
